# Experimental data reported in ChEMBL document CHEMBL3988442, “University of Dundee, Small-Polar-MMV Screening Library” (2021).
# Tests used:
# [1] = biological target: T1, Aspartate--tRNA(Asp/Asn) ligase (Mycobacterium tuberculosis (strain ATCC 25618 / H37Rv)) (UniProt P9WFW3); experiment: Assay for Asp RNA synthetase-1 from Mycobacterium tuberculosis; assay type: functional; design: scale not given: direction of the effect not stated beside the values; details: 30 µM; note: in the data most compounds retested in dose-response had high values
# T1 sequence (whole entry): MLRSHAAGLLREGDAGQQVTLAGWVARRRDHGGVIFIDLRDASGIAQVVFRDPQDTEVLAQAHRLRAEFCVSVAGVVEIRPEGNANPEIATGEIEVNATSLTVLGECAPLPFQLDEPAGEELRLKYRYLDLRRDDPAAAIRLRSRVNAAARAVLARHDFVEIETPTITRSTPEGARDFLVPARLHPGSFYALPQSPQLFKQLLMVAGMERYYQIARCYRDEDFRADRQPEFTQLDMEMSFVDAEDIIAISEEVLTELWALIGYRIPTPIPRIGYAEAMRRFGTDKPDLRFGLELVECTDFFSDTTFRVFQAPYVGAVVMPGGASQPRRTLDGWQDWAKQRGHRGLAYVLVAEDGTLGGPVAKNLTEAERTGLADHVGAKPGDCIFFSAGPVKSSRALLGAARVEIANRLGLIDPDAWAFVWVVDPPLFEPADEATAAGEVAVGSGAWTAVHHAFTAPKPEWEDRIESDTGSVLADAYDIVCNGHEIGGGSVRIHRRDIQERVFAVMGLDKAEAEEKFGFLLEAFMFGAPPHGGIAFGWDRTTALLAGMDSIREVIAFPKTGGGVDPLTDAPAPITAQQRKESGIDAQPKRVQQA
# [2] = biological target: Shiga toxin 2 (Escherichia coli O157:H7) (UniProt P09385+P09386); experiment: E. coli 0.157:H7 Shiga Toxin SOP - stx2 screening assay; assay type: functional; design: scale not given: direction of the effect not stated beside the values; details: 30 µM
Structure (SMILES),Percent Effect [1] [%],Percent Effect [2] [%]
CNC(=O)c1cc2c(nc1N(C)C)CCN(S(=O)(=O)C1CC1)CC2,0.364,-4.82
O=C(c1ccccn1)N1C[C@@H]2CC[C@H](C1)N(C(=O)CCc1ccsc1)C2,0.446,-55.7
CNS(=O)(=O)c1ccc(C(=O)NCCNc2ncccn2)cc1,-1.6,25.5
Cc1cc(C)cc(C2(C(=O)NC(C)Cn3ccnc3)CC2)c1 (configuration not stated),-2.37,-14.1
Cc1ccc2oc(CNC(C)c3nnc4n3CCCC4)cc2c1 (configuration not stated),-1.73,-34.3
O=C(c1cnco1)N1C[C@@H]2CC[C@H](Oc3ccccc3F)[C@@H]2C1,-1.03,-75.8
Cc1nc(CN2CCCC(CCc3ccc(F)cc3F)C2)c[nH]1 (configuration not stated),-7.38,-3.15
Cc1cc(N2CCN(Cc3ccccc3)CC(O)C2)cc(C)n1 (configuration not stated),-5.25,-16.3
NC(=O)COc1ccc(CNCc2ccc(F)c(F)c2)cc1,-1.73,-31.1
CC(NC(=O)NCCCn1cncn1)c1ccccc1Cl (configuration not stated),9.3,-26.7
CCOc1cccc2c1OCC(C(=O)NS(=O)(=O)c1ccc(Cl)cc1)=C2,0.459,17
O=C(C1CCOCC1)N1CCC2(CC1)CC(Oc1ccccc1)CO2 (configuration not stated),-1.89,25.7
O=C1CCc2cc(-c3csc(CCN4CCCC4=O)n3)ccc2N1,-0.577,-10.4
CCc1nc(C2CCCN2C(=O)c2ncoc2CC)no1 (configuration not stated),-3.37,4.73
Cc1cccc(CN2C[C@@H]3CN(C(=O)NC(C)C)C[C@@H]3C2=O)c1,0.565,-52.1
CCCN(Cc1ccccc1)Cn1nc(C)c2c(C)onc2c1=O,9.28,6.54
